Results taken from the supplement of paper PMC10849652.
About 7,900 targets were measured; listed, in parts, are those with a hit and a random draw of the rest. About 0.6% of all pairs of compound and target were hits. Values without a mark were called inactive.

Tests used:
Experiment in all cases: log2 fold change, soluble protein after heating vs DMSO (PISA); higher = thermal stabilisation; K562 cells, 10 uM, 30 min; active = over 0.2 and 3.5 SD of the protein, either way, in both replicates (recomputed)
[1] = compound: NC(=O)Nc1cc(-c2cccc(F)c2)sc1C(=O)N[C@H]1CCCNC1
In short: (§1)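 Soluble protein was defined as the supernatant after 21,000xg for 90 min. It came from K562 cells at 2×10^6 cells/mL given 10 μM compound for 30 min, heated in aliquots for 3 min across 48°C-58°C, pooled, and extracted in PBS with 0.5% NP-40 at 4°C, and was quantified by TMTpro 16plex LC-MS/MS with equalised channel sums. Thermal stability against control samples, from duplicates, is reported as log2 fold change.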

[2] = compound: NC(=O)c1cnc(N[C@@H]2CCCC[C@@H]2N)nc1Nc1cccc(-n2nccn2)c1
In short: as §1

[3] = compound: NC1(c2ccc(-c3nc4ccn5c(=O)[nH]nc5c4cc3-c3ccccc3)cc2)CCC1
In short: as §1

[4] = compound: NCC(=O)Nc1ccc(-n2nc(C(F)(F)F)cc2-c2ccc3c(ccc4ccccc43)c2)cc1
In short: as §1

entinostat = compound: Nc1ccccc1NC(=O)c1ccc(CNC(=O)OCc2cccnc2)cc1 [entinostat]
In short: as §1

vorinostat = compound: O=C(CCCCCCC(=O)Nc1ccccc1)NO [vorinostat]
In short: as §1

citarinostat = compound: O=C(CCCCCCNC(=O)c1cnc(N(c2ccccc2)c2ccccc2Cl)nc1)NO [citarinostat]
In short: as §1

silmitasertib = compound: O=C(O)c1ccc2c(c1)nc(Nc1cccc(Cl)c1)c1ccncc12 [silmitasertib]
In short: as §1

[5] = compound: O=C1NC(=O)C(c2cnc3ccccn23)=C1c1cn2c3c(cc(F)cc13)CN(C(=O)N1CCCCC1)CC2
In short: as §1

[6] = compound: c1cc(OCCN2CCCCC2)cc(-c2n[nH]c3ccc(-c4nnc[nH]4)cc23)c1
In short: as §1

UniProt P42785, sequence (P42785 whole entry, looked up): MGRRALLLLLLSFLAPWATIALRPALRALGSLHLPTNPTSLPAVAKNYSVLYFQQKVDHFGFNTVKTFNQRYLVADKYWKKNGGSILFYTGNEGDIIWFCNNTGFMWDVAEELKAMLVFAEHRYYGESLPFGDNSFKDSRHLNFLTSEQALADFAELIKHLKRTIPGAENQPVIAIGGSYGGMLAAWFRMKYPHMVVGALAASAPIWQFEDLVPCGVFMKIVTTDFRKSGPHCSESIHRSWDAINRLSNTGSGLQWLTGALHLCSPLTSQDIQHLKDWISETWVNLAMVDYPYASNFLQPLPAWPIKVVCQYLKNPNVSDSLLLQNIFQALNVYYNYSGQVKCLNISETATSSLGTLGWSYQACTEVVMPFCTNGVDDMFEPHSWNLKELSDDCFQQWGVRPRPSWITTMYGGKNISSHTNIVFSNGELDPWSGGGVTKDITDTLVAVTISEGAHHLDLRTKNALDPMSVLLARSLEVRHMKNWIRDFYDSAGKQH
UniProt P49585, sequence (P49585 whole entry, looked up): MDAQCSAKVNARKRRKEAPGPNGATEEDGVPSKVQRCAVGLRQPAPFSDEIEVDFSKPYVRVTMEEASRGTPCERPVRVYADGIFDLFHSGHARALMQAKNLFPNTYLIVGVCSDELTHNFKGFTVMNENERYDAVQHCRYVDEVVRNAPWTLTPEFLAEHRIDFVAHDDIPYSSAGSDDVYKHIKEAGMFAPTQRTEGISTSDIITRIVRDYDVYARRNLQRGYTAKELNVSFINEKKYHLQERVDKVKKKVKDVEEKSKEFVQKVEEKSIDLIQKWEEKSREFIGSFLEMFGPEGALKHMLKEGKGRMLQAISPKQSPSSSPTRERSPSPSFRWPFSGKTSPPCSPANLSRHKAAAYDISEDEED
UniProt P53350, sequence (P53350 whole entry, looked up): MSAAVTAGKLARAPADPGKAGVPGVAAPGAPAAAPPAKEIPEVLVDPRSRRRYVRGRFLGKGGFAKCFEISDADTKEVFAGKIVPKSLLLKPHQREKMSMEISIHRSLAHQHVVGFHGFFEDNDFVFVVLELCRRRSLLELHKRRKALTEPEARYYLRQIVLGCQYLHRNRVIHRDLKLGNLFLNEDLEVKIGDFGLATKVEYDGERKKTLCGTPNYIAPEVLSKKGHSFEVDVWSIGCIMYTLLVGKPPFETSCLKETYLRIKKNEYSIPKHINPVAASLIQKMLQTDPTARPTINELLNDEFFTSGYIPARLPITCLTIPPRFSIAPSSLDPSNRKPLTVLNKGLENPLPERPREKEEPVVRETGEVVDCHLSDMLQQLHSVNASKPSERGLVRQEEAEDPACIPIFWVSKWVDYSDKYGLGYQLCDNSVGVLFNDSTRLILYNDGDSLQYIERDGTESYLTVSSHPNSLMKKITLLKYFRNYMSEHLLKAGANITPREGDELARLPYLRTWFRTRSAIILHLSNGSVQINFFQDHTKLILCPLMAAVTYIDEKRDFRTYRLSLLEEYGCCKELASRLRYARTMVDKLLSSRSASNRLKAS
UniProt P50336, sequence (P50336 whole entry, looked up): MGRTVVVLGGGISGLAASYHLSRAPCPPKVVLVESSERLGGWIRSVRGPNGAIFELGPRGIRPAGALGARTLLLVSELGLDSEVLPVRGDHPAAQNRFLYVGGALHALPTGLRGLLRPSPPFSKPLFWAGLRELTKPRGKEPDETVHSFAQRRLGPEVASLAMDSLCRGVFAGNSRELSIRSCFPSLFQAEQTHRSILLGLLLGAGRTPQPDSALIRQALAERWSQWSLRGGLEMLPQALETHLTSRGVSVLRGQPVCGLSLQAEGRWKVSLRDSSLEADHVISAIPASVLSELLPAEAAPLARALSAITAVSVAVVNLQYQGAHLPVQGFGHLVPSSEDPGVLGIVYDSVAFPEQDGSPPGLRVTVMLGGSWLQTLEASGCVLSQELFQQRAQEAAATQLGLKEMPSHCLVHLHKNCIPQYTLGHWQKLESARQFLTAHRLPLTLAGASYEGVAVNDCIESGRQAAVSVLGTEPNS
UniProt Q13523, sequence (Q13523 whole entry, looked up): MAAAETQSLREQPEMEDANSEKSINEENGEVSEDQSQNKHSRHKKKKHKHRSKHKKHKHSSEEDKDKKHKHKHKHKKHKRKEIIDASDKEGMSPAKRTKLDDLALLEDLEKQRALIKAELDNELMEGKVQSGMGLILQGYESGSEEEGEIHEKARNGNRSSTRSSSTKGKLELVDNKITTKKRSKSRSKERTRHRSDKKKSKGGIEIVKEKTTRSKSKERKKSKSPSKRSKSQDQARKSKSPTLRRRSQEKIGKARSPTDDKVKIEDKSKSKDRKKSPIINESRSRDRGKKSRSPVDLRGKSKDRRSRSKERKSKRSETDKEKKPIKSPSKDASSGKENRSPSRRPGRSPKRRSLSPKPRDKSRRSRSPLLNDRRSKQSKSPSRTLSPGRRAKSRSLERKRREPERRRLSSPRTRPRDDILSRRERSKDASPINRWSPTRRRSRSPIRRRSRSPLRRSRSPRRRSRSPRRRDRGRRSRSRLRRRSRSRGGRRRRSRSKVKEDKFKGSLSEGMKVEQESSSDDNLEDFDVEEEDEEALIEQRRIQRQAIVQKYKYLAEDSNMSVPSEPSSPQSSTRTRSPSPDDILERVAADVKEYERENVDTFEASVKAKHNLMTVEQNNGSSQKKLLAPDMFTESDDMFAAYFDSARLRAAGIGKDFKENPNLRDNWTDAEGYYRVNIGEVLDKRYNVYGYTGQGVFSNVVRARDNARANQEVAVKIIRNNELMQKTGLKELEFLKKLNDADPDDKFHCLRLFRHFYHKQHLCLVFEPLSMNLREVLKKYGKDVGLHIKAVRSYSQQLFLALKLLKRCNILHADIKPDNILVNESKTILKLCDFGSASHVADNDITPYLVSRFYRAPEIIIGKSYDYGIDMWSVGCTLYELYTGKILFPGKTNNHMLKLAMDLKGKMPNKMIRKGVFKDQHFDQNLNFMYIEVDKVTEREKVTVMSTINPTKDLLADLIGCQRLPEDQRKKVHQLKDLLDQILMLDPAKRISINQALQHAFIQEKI
UniProt Q8WUA2, sequence (Q8WUA2 whole entry, looked up): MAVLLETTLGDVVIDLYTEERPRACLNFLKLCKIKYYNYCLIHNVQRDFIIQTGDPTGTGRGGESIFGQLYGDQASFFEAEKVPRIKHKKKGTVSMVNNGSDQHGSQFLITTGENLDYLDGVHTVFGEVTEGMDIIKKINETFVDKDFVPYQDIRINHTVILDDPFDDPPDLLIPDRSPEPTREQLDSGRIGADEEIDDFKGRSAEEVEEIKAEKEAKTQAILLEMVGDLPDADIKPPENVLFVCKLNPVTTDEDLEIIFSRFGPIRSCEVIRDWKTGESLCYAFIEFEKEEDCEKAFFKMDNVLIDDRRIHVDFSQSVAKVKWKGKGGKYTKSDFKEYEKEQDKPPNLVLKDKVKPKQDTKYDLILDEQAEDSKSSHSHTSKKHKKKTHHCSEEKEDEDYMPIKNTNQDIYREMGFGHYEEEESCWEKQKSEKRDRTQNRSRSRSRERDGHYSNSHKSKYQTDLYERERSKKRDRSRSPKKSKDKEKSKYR
UniProt P13861, sequence (P13861 whole entry, looked up): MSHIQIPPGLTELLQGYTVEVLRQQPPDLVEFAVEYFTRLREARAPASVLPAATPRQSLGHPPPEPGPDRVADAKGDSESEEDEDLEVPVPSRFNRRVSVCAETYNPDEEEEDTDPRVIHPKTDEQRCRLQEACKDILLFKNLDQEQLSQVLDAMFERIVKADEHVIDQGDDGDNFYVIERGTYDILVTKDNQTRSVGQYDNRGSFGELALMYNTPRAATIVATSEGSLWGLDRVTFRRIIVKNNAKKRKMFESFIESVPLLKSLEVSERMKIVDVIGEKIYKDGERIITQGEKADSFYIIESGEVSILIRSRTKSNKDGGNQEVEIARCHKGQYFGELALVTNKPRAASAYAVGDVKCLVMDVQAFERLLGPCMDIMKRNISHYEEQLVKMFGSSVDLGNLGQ
UniProt Q9Y244, sequence (Q9Y244 whole entry, looked up): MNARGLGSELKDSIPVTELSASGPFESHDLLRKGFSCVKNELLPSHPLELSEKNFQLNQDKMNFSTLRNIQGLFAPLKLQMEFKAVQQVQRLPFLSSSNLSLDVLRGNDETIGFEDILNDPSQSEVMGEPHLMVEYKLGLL
UniProt O60925, sequence (O60925 whole entry, looked up): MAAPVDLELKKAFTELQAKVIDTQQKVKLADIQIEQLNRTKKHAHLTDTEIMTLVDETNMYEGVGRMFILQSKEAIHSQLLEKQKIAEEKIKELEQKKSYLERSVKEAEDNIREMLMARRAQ
UniProt Q9Y478, sequence (Q9Y478 whole entry, looked up): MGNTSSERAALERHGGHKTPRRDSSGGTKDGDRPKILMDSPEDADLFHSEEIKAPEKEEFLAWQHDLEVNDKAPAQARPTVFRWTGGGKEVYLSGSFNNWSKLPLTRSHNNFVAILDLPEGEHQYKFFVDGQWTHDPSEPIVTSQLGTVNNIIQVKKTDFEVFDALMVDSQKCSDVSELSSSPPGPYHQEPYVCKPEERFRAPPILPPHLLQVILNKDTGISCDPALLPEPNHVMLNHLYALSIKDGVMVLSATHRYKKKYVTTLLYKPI
UniProt O00233, sequence (O00233 whole entry, looked up): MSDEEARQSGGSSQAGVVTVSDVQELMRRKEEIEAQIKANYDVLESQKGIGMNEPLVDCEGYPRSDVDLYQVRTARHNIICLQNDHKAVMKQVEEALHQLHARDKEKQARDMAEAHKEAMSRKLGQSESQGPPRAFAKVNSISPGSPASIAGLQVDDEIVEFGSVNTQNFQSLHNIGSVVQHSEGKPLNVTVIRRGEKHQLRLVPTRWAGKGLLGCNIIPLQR
UniProt P28072, sequence (P28072 whole entry, looked up): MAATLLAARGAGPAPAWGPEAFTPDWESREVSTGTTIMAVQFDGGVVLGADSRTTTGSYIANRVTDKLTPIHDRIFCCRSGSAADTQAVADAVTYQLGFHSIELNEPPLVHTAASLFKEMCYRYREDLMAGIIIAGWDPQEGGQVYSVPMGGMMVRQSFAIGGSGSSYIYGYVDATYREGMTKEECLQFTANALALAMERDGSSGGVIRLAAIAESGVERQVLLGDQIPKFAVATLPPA

| Target | log2 fold change [1] | log2 fold change [2] | log2 fold change [3] | log2 fold change [4] | log2 fold change (entinostat) | log2 fold change (vorinostat) | log2 fold change (citarinostat) | log2 fold change (silmitasertib) | log2 fold change [5] | log2 fold change [6] |
| --- | --- | --- | --- | --- | --- | --- | --- | --- | --- | --- |
| PTMA (UniProt P06454) | 0.279 | 0.2 | 0.217 | 0.157 | 0.052 | -0.026 | -0.018 | -0.628 (active) | 0.021 | 0.099 |
| PAK4 (UniProt O96013) | 0.048 | 0.388 (active) | 0.015 | -0.038 | -0.083 | 0.01 | 0.003 | 0.041 | 0.017 | -0.039 |
| PPIL4 (UniProt Q8WUA2) | -0.021 | -0.085 | 0.002 | -0.071 | 0.011 | 0.016 | 0.033 | -0.005 | -0.005 | -0.1 |
| PEX13 (UniProt Q92968) | -0.03 | -0.086 | -0.101 | -0.034 | -0.051 | -0.195 | 0.023 | 0.025 | 0.026 | -0.015 |
| PRPF4B (UniProt Q13523) | -0.057 | -0.075 | -0.022 | -0.065 | -0.008 | 0.025 | 0.033 | 0.01 | 0.055 | -0.328 (active) |
| PSMD9 (UniProt O00233) | 0.041 | 0.017 | 0.022 | 0.072 | 0.017 | 0.086 | 0.029 | -0.013 | -0.027 | 0.005 |
| PRKAR2A (UniProt P13861) | -0.502 (active) | -0.071 | -0.002 | -0.039 | 0.025 | -0.012 | 0.002 | 0.051 | 0.002 | -0.028 |
| PCYT1A (UniProt P49585) | -0.015 | -0.093 | -0.234 | -0.066 | 0.033 | 0.086 | 0.081 | 0.022 | -0.06 | -0.002 |
| PTPN12 (UniProt Q05209) | 0.037 | -0.023 | -0.1 | -0.012 | 0.038 | -0.01 | 0.019 | 0.163 | 0.014 | -0.015 |
| PURA (UniProt Q00577) | 0.015 | 0.105 | 0.377 | 0.036 | -0.085 | -0.079 | -0.141 | 0.248 | 0.185 | -0.114 |
| PGK2 (UniProt P07205) | -0.056 | -0.032 | -0.038 | -0.134 | 0.021 | -0.056 | -0.121 | 0.172 | -0.532 (active) | -0.012 |
| PTPA (UniProt A6PVN8) | -0.015 | -0.057 | -0.062 | -0.003 | -0.04 | 0.099 | -0.098 | 0.266 | 0.05 | -0.05 |
| PLCL1 (UniProt Q15111) | 0.05 | -0.035 | -0.069 | -0.01 | 0.043 | -0.012 | 0.02 | -0.475 | -0.854 (active) | 0.05 |
| PPOX (UniProt P50336) | -0.042 | -0.228 | -0.182 | -0.009 | 0.04 | 0.003 | 0.02 | 0.158 | 0.094 | 0.018 |
| PRCP (UniProt P42785) | 0.013 | 0.005 | -0.106 | 0.008 | 0.035 | 0.005 | 0.028 | 0 | -0.014 | 0.044 |
| PITRM1 isoform 2 (UniProt Q5JRX3) | 0.116 | -0.077 | -0.051 | -0.061 | 0.097 | 0.089 | 0.104 | -0.045 | 0.05 | 0.096 |
| PRKAB1 (UniProt Q9Y478) | -0.015 | 0.186 | -0.015 | 0.035 | 0.056 | 0.063 | 0.089 | 0 | -0.036 | -0.067 |

| Target | log2 fold change [1] | log2 fold change [2] | log2 fold change [3] | log2 fold change [4] | log2 fold change (entinostat) | log2 fold change (vorinostat) | log2 fold change (citarinostat) | log2 fold change (silmitasertib) | log2 fold change [5] | log2 fold change [6] |
| --- | --- | --- | --- | --- | --- | --- | --- | --- | --- | --- |
| PHKA2 (UniProt P46019) | 0.013 | -0.112 | -0.157 | 0.005 | 0.13 | 0.04 | -0.046 | 0.001 | -0.013 | 0.065 |
| PLEKHM2 (UniProt Q8IWE5) | 0.01 | -0.102 | -0.315 (active) | -0.107 | 0.024 | 0.072 | 0.109 | -0.058 | -0.009 | -0.125 |
| PATL1 (UniProt Q86TB9) | 0.054 | -0.213 | -0.047 | -0.025 | 0.052 | 0.106 | 0.02 | 0.04 | 0.069 | -0.093 |
| PSMD3 (UniProt O43242) | -0.027 | 0.009 | -0.032 | 0.041 | -0.02 | -0.009 | -0.009 | 0.008 | 0.014 | -0.082 |
| POMP (UniProt Q9Y244) | 0.106 | 0.039 | -0.029 | -0.024 | 0.05 | -0.066 | 0.026 | 0.022 | -0.022 | -0.01 |
| PIK3R1 (UniProt P27986) | -0.08 | -0.056 | -0.016 | -0.021 | -0.026 | 0.029 | 0.007 | -0.013 | 0.028 | 0.126 |
| PIP4K2A (UniProt P48426) | -0.026 | 0.013 | -0.086 | 0.113 | 0.026 | -0.037 | 0.004 | 0.259 | 0.057 | -0.057 |
| PSMA3 (UniProt P25788) | 0.03 | 0.022 | 0.071 | 0.058 | -0.027 | -0.029 | 0.005 | -0.002 | 0.102 | -0.056 |
| PSPC1 (UniProt Q8WXF1) | -0.001 | -0.039 | 0.021 | -0.027 | -0.014 | 0.14 | 0.067 | -0.032 | -0.074 | -0.057 |
| PELP1 (UniProt Q8IZL8) | 0.071 | -0.068 | -0.046 | 0.071 | -0.022 | -0.003 | 0.038 | 0.078 | -0.084 | -0.027 |
| PEF1 (UniProt Q9UBV8) | -0.029 | -0.026 | -0.219 | -0.036 | 0.128 | 0.01 | 0.045 | 0.028 | -0.103 | -0.02 |
| PDE2A (UniProt O00408) | 0.035 | -0.008 | -0.018 | -0.033 | -0.082 | 0.118 | -0.032 | 0.035 | -0.052 | 0.018 |
| PPP1R14A (UniProt Q96A00) | -0.051 | 0.101 | 0.02 | 0.029 | 0 | 0.105 | 0 | -0.089 | -0.014 | 0.018 |
| PLK1 (UniProt P53350) | -0.399 (active) | 0.033 | -0.024 | 0.005 | -0.005 | 0.002 | 0.019 | -0.135 | 0.032 | -0.103 |
| PSMB6 (UniProt P28072) | 0.024 | 0.006 | 0.046 | 0.044 | -0.054 | -0.093 | -0.046 | -0.004 | 0.044 | -0.034 |
| PFDN1 (UniProt O60925) | 0.013 | 0.003 | 0.002 | -0.047 | 0.044 | -0.056 | 0.09 | -0.029 | -0.05 | -0.001 |
| PTRH2 (UniProt Q9Y3E5) | -0.061 | 0.018 | -0.001 | 0.004 | -0.016 | -0.002 | 0.047 | 0.007 | -0.089 | 0.005 |
